FBW7 act = human FBW7 E3 ligase activation, primary screen | Q969H0 | AlphaScreen FBW7–phospho-cyclin E peptide binding, activator screen | normalized activity (activation), % at 26.1 µM | 650,000 tested, 0.13% active | AID 1259310; in the data active = normalized activity above about 1.9%;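 also: purified mutant Fbw7 with reduced substrate affinity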
Target sequence (Q969H0 whole entry, looked up): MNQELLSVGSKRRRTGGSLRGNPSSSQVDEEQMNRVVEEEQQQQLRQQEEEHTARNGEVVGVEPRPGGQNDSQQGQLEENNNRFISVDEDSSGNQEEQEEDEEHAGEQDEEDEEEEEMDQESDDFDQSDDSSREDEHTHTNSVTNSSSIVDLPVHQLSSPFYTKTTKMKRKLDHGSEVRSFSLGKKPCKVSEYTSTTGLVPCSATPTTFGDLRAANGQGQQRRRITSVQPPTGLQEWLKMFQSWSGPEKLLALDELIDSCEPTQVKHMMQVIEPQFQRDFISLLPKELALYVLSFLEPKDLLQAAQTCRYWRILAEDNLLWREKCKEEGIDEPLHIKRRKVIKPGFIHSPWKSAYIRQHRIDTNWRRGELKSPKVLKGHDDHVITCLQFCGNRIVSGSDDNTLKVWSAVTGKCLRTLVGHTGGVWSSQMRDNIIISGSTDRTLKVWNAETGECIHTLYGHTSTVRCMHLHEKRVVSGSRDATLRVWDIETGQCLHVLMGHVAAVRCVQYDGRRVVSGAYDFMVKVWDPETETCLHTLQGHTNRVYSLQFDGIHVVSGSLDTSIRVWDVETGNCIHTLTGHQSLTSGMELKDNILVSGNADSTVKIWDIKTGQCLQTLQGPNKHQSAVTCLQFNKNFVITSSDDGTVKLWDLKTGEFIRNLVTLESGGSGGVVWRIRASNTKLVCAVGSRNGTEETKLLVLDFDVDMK
GPR151 ag = activates the human receptor GPR151; Q8TDV0; PathHunter beta-arrestin GPR151 cells, luminescence; activation, % at 11.2 µM; 650,000 tested, 1% active; in the data active = activation above about 4.9%;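 also: 0% = median of compound wells and 100% = cells with positive control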
TEAD-YAP block = TEAD-YAP interaction inhibition; 640,000 tested, 1.4% active; HEK-TIYL cells, TEAD-Gal4/YAP UAS-luciferase luminescence; inhibition, % at 9.12 µM; AID 1259422; in the data active = inhibition above about 32%;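 also: 0% = median of test compound wells and 100% = reference inhibitor wells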
MITF primary = human MITF inhibition, primary screen. O75030. AlphaScreen MITF homodimerization, bead proximity signal. inhibition, % at 2.6 µM. 650,000 tested, 0.91% active. AID 1259374; in the data active = inhibition above about 50%;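 also: 0% = vehicle wells with protein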
MITF confirm = confirmation of human MITF inhibitors; shares compounds with MITF primary; AlphaScreen MITF homodimerization, biotin/His-MITF beads; inhibition, % at 2.6 µM; 4,700 tested, 16% active;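 active = inhibition above a cutoff derived from the DMSO control wells, cut at about 28% in these data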;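 also: 0% = MITF dimer wells with DMSO only; inhibitors lower the bead chemiluminescence by keeping MITF from dimerizing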
AS interf DR = optically interferes with AlphaScreen signal in dose response. shares compounds with MITF primary. AlphaScreen optical interference counterscreen, cell-free. IC50, µM. 480 tested, 6% active. AID 1259373; call rule not given here
AlphaScreen intf2 = AlphaScreen optical interference, counter-screen; shares compounds with MITF primary; LysRS AlphaScreen counterscreen, signal interference, triplicate; inhibition, % at 2.6 µM; 4,700 tested, 7.6% active; AID 1259376;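 active = inhibition above a cutoff derived from the DMSO control wells, cut at about 30% in these data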
* hit, by the source's call; . = not tested or not shown. The list is not random: actives were taken first. Their share in the collection is about 3.5%.

SMILES | FBW7 act | GPR151 ag | TEAD-YAP block | MITF primary | MITF confirm | AlphaScreen intf2 | others
c1coc(CN2CCC(N3CCOCC3)CC2)c1 | 1 | 1 | 12 | 60* | 13 | 16
CN(C)[C@@H]1C(=O)C(C(=O)NCN2CCCC2)=C(O)[C@@]2(O)C(=O)C3=C(O)c4c(O)cccc4[C@@](C)(O)C3CC12 (some centres not stated) | 0 | 1 | -3 | 72* | 78* | 8 | AS interf DR=>6.5
CCn1c2ccccc2c2cc(CN3CCN(S(=O)(=O)c4ccc(OC)cc4)CC3)ccc21 | 0 | -1 | 6 | -15 | . | .
CCCS(=O)(=O)N1CCN(Cc2ccncc2)CC1 | 0 | -1 | 0 | 62* | 9 | 9
COc1cccc(CN2CCN(Cc3ccc(OC)cc3OC)CC2)c1 | 0 | -2 | -1 | 81* | 13 | 15
COCCCN1C(=O)CC(CC(=O)N(C)C(C)C)(c2ccccc2OC)C1=O (configuration not stated) | 0 | 1 | -5 | -10 | . | .
COC(=O)c1cc(C(=O)Nc2nnc(C(F)(F)F)s2)cc([N+](=O)[O-])c1 | 0 | 1 | 4 | 4 | . | .
O=C(O)C1=CC(=C(c2ccc(O)c(C(=O)O)c2)c2ccc(O)c(C(=O)O)c2)C=CC1=O | -1 | 2 | -8 | 64* | 83* | 50*
CN(CCC1CCCCO1)C1CCN(c2cccc(NC(=O)c3ccncc3)c2)CC1 (configuration not stated) | 0 | -1 | -6 | 5 | . | .
Cc1no[n+]([O-])c1COc1ccccc1C=C1C(=O)NC(=O)NC1=O | 0 | 1 | -3 | 13 | . | .
c1cncc(-c2nc3ccc(Cc4ccc5nc(-c6cccnc6)[nH]c5c4)cc3[nH]2)c1 | 0 | -1 | -6 | 1 | . | .
CC[n+]1c(-c2ccc(C)cc2)csc1Nc1c(C)cc(C)cc1C | 0 | 3 | 5 | 22 | . | .
O=C(C1CCCN(Cc2cccc([N+](=O)[O-])c2)C1)N1CCc2ccccc2C1 (configuration not stated) | 0 | 0 | 8 | 51* | 9 | 17
O=C1C2C3C=CC(CC3)C2C(=O)N1Cc1ccc(Cl)cc1 (configuration not stated) | 0 | 0 | 13 | 9 | . | .
c1cc(NC2CCCNC2)n2ncc(-c3ccoc3)c2n1 (configuration not stated) | 0 | 1 | -62 | 68* | 11 | 17
C=CCn1c(SCC)nnc1-c1ccc([N+](=O)[O-])cc1 | 0 | 1 | 0 | 9 | . | .
Fc1cccc(CN2CCC(N3CCCCC3)CC2)c1 | 0 | -1 | 4 | -8 | . | .
COc1cccc(CN2CCN(Cc3ccc(C(F)(F)F)cc3)CC2)c1 | 0 | 0 | -11 | 81* | 7 | 13
CN1CCN(C(=O)c2ccc(-c3nc(Nc4ccccc4)c4ncn(C5CCCCC5)c4n3)cc2)CC1 | 0 | 1 | -14 | 75* | 41* | 3 | AS interf DR=>7.6
COc1ccc(C)cc1NC(=S)NNC(=O)Cc1cccs1 | 0 | 1 | -6 | 0 | . | .
O=C(Cc1ccccc1)Nc1cc(Cl)ccc1Cl | 0 | 1 | -2 | -3 | . | .
COc1ccc(CN2CCN(Cc3ccncc3)CC2)cc1 | 0 | -1 | 11 | 57* | -3 | 11
c1cc(Nc2ccc(N3CCOCC3)cc2)nc(Nc2ccc(N3CCOCC3)cc2)n1 | 0 | 3 | 14 | 9 | . | .
CCC(=O)Nc1ccccc1N1CCCC1 | 0 | 2 | 5 | 4 | . | .
Nc1c(C(=O)c2ccccc2)sc2nc3c(cc12)CCC3 | 0 | -2 | -48 | 3 | . | .
SMILES | FBW7 act | GPR151 ag | TEAD-YAP block | MITF primary | MITF confirm | AlphaScreen intf2 | others
COc1ccc(OC)c(CN2CCN(Cc3ccc(F)cc3)CC2)c1 | 0 | 0 | 2 | 83* | 37* | 16 | AS interf DR=>6.1
COc1ccc(C2Nc3ccccc3NC3=C2C(=O)NC3)cc1 (configuration not stated) | 0 | -2 | -61 | 9 | . | .
CCOc1ccc(CN2CCN(Cc3cc(OC)c(O)c(OC)c3)CC2)cc1 | 0 | 3 | -14 | 56* | 2 | 8
O=C(NCc1cccnc1)c1cc2ccccc2o1 | 0 | 1 | -14 | 52* | -5 | -2
CCN1CCN(CCCOc2ccccc2-c2ccccc2)CC1 | 0 | 1 | 11 | 60* | 7 | 10
O=C(NCCOc1ccc(Cl)cc1)c1cccc(C(=O)NCCOc2ccc(Cl)cc2)c1 | 0 | 0 | 6 | 7 | . | .
Cc1cc(OCCN2CCN(C)CC2)ccc1[N+](=O)[O-] | 0 | -2 | -32 | 56* | 6 | 11
COc1ccccc1N1CCN(C(=O)CSc2nc3ccccc3c(=O)n2NC(=O)c2ccccc2)CC1 | 0 | 0 | -6 | 75* | 7 | 13
COc1cc(Nc2nc(SCC(=O)c3ccc(Cl)cc3)nc3ccccc23)cc(OC)c1 | 0 | 2 | 9 | 1 | . | .
CC(C)CCNC(=O)C(=O)NCC1OCCCN1S(=O)(=O)c1ccc(F)cc1 (configuration not stated) | 0 | 0 | -2 | 67* | 10 | 14
O=c1oc2ccc3ccccc3c2cc1-c1nc(-c2ccc([N+](=O)[O-])cc2)n[nH]1 | 0 | 1 | 5 | 72* | 7 | 13
Cn1nc(CC(=O)Nc2cccc(O)c2)c2ccccc2c1=O | 0 | 1 | 5 | -7 | . | .
COc1ccc(CN2CCN(Cc3ccncc3)CC2)c(OC)c1OC | 0 | 0 | 10 | 62* | -2 | -1
COC(C(=O)Nc1ccc(Br)c(Cl)c1)c1ccccc1 (configuration not stated) | 0 | -1 | 5 | 4 | . | .
CCn1c2ccccc2c2cc(CN3CCN(Cc4ccc(C(F)(F)F)cc4)CC3)ccc21 | 0 | 4 | -7 | 54* | 17 | 20
CC1CCCC(N2CCN(Cc3ccc(F)cc3)CC2)C1 (configuration not stated) | 0 | 0 | -39 | 74* | 4 | 4
CCc1ccc(OCC(O)Cn2c(C3CC(=O)N(c4ccccc4F)C3)nc3ccccc32)cc1 (configuration not stated) | 0 | 3 | 10 | -15 | . | .
CCOc1ccc(CN2CCN(Cc3ccccc3[N+](=O)[O-])CC2)cc1 | 0 | 2 | 10 | 56* | 4 | 4
O=c1cc(-c2ccccc2)[nH]n1-c1nc2ccccc2[nH]1 | -1 | -1 | 16 | 40 | . | .
COc1ccc(N(C)C(=O)CCc2nc(-c3ccc(C)cc3)no2)cc1 | 0 | -1 | 12 | 56* | 10 | -5
O=[N+]([O-])c1ccc(S(=O)(=O)N2CCN(Cc3ccc(Br)cc3)CC2)cc1 | 0 | -2 | 6 | 61* | 21 | 36*
Fc1ccccc1OCCCn1cnc2ccccc21 | 0 | 0 | -18 | 5 | . | .
CCOc1cc(C=O)c(Cl)cc1OC(C)C | 1 | -1 | -6 | 8 | . | .
COc1ccccc1CN1CCC(C(=O)N2CCN(Cc3ccccc3)CC2)CC1 | 0 | 1 | 15 | 52* | 10 | 10
Cc1ccc2occ(CN3CCC4(CC3)CC4C(=O)Nc3ccc(F)c(F)c3)c(=O)c2c1 (configuration not stated) | 0 | 0 | -5 | 74* | 9 | -3

Source: PubChem
